Source: the supplement of paper PMC10849652
The full data set covers some 7,900 targets. This sample favours those with a hit. About 0.6% of all pairs of compound and target were hits.

These targets were tested with c1cn2cc(-c3ccc4cn[nH]c4c3)nc(Nc3ccc(N4CCOCC4)cc3)c2n1 [entospletinib] (assay: log2 fold change, soluble protein after heating vs DMSO (PISA); higher = thermal stabilisation; K562 cells, 10 uM, 30 min; active = over 0.2 and 3.5 SD of the protein, either way, in both replicates (recomputed)).
Summary of the method: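 Soluble protein was quantified by TMTpro 16plex LC-MS/MS after channel sums were equalised. It was obtained as the supernatant after 21,000xg for 90 min from pooled aliquots of K562 cells (2×10^6 cells/mL, 10 μM compound, 30 min) heated for 3 min across 48°C-58°C and extracted in PBS with 0.5% NP-40 at 4°C. Thermal stability values are relative to control samples and come from duplicates. They are given as log2 fold changes.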

Sequence of UniProt Q9Y2L5 (Q9Y2L5 whole entry, looked up): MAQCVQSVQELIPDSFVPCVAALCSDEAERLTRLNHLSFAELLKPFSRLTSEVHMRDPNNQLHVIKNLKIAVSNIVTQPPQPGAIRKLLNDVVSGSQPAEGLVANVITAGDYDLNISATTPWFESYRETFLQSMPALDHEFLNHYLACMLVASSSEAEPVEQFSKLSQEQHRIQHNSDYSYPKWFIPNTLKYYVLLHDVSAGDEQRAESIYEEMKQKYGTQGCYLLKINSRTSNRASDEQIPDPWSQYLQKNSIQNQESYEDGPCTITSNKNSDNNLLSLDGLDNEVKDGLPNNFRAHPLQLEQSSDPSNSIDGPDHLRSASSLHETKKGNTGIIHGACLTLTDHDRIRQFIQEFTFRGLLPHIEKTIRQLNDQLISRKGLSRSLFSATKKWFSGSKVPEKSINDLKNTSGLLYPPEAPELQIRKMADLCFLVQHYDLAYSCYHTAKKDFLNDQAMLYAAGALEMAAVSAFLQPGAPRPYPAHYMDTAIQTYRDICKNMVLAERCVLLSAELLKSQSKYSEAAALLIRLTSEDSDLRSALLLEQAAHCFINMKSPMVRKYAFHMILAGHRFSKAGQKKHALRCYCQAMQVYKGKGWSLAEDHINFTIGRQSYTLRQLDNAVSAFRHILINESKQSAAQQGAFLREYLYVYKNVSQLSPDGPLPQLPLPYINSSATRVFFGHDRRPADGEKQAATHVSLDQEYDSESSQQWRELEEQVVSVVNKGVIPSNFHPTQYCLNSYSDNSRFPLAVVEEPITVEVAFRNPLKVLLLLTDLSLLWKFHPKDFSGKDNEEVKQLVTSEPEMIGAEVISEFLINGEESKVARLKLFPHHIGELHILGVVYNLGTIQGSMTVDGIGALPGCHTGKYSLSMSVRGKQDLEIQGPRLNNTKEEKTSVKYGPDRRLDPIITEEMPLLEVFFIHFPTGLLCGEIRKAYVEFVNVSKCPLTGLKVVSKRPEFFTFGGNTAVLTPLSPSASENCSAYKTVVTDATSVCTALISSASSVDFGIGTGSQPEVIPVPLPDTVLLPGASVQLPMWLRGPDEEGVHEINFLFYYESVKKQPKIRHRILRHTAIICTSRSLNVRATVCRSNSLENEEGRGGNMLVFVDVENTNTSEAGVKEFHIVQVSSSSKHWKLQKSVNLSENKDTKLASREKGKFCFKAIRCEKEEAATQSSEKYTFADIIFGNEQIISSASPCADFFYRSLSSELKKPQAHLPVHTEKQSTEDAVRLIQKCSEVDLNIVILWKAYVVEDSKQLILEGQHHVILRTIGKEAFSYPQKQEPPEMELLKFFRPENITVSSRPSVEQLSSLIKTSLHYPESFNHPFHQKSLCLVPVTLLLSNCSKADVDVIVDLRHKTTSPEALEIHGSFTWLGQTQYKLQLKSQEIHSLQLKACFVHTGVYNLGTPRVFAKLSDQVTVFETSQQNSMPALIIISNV
Sequence of UniProt O75717 (O75717 whole entry, looked up): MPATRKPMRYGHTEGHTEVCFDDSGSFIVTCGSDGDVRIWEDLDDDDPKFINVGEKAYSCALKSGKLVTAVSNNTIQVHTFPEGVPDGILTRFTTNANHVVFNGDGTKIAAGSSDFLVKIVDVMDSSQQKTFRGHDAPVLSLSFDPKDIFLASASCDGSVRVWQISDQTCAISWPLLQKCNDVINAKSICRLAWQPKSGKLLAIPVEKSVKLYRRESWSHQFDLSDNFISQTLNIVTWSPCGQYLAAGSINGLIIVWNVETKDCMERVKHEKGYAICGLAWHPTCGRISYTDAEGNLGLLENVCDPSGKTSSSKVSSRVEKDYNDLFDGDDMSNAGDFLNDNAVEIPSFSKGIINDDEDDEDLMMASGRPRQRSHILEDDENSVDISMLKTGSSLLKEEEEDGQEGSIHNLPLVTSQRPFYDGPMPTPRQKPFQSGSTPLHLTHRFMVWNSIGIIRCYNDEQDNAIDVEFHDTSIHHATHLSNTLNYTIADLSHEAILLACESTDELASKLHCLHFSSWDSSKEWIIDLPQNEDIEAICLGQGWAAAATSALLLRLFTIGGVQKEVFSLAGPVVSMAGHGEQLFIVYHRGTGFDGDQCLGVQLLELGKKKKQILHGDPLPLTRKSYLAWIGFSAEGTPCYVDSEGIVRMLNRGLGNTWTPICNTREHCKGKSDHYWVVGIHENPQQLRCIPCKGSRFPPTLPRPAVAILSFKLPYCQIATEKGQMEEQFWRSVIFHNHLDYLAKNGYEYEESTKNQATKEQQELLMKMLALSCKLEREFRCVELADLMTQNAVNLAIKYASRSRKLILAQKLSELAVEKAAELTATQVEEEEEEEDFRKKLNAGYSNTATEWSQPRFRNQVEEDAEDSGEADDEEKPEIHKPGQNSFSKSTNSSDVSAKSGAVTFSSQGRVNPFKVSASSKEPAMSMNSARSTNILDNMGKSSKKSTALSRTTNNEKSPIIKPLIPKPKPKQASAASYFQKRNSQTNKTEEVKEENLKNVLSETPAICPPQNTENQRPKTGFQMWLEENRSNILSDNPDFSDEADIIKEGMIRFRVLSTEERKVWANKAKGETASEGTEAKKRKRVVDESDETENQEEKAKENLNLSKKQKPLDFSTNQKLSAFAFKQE
Sequence of UniProt Q9H3M7 (Q9H3M7 whole entry, looked up): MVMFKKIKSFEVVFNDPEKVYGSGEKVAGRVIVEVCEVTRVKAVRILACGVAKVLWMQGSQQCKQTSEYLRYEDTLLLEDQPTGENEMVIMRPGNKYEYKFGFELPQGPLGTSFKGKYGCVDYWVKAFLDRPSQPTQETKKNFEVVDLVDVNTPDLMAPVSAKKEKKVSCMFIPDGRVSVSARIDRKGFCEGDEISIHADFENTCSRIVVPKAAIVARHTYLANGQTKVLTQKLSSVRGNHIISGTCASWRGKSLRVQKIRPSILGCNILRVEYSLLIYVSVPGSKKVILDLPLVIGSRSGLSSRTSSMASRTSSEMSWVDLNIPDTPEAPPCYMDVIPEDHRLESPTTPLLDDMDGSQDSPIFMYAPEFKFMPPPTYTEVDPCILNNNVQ
Sequence of UniProt Q96AJ9 (Q96AJ9 whole entry, looked up): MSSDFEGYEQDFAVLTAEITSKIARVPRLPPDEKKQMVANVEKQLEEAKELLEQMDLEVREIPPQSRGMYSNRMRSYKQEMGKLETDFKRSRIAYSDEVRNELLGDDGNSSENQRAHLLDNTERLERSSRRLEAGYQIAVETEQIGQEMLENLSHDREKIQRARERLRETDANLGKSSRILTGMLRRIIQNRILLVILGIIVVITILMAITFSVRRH
Sequence of UniProt Q15642 (Q15642 whole entry, looked up): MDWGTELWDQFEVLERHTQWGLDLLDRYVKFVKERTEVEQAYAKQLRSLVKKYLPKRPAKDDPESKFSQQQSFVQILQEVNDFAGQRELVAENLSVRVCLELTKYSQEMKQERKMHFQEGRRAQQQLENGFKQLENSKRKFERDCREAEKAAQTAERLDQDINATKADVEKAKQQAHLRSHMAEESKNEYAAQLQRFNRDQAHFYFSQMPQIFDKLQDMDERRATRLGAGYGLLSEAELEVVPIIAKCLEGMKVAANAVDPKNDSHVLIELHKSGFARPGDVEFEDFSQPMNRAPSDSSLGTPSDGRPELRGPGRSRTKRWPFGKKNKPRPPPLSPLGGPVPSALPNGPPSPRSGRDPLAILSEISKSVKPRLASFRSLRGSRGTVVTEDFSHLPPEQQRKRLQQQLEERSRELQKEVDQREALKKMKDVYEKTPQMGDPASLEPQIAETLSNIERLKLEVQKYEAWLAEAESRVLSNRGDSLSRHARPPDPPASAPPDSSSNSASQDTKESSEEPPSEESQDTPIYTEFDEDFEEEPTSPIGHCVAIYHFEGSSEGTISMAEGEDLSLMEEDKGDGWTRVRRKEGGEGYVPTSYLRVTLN
Sequence of UniProt O14980 (O14980 whole entry, looked up): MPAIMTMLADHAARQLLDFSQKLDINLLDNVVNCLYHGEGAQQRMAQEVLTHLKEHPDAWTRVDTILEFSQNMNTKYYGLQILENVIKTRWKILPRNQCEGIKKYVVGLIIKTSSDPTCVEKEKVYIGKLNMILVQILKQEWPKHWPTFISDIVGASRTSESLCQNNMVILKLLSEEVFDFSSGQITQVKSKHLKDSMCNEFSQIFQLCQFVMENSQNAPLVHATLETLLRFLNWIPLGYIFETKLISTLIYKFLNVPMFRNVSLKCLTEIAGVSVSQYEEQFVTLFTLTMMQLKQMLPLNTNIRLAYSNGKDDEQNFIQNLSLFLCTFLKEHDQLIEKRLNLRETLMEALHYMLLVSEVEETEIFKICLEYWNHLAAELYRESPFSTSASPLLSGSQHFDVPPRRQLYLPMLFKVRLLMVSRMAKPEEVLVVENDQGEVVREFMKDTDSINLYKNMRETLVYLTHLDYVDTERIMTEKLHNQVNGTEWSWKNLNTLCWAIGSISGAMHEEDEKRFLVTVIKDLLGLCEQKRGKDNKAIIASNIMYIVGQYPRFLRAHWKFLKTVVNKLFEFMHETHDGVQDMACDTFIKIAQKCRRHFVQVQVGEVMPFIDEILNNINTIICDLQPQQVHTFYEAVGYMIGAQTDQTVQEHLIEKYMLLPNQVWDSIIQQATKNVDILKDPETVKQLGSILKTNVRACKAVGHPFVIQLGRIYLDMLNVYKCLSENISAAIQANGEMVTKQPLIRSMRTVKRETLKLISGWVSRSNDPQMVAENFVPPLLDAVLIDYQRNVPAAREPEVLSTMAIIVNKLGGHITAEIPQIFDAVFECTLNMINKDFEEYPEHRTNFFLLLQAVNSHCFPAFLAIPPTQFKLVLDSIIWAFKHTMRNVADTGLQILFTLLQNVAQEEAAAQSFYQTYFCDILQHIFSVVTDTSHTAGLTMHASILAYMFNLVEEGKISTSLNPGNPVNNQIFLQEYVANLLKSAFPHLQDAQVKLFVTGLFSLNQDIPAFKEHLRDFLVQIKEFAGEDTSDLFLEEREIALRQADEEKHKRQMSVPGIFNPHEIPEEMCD
Sequence of UniProt P51809 (P51809 whole entry, looked up): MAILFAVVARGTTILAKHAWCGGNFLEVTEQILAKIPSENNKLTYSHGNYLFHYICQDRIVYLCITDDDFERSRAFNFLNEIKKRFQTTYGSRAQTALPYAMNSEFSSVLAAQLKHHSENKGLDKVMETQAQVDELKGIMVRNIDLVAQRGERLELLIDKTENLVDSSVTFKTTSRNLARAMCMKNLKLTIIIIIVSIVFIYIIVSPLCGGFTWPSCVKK

log2 fold change, inactive:
TMEM223 (UniProt A0PJW6) 0.047
VPS18 (UniProt Q9P253) -0.07
USP7 (UniProt Q93009) -0.019
UCHL5 (UniProt Q9Y5K5) -0.023
VTI1A (UniProt Q96AJ9) 0.013
TNPO3 (UniProt Q9Y5L0) -0.048
TTC4 (UniProt O95801) -0.002
TXN2 (UniProt Q99757) 0
UHRF1BP1L (UniProt A0JNW5) 0.012
TXNIP (UniProt Q9H3M7) -0.146
WDHD1 (UniProt O75717) -0.019
XPO1 (UniProt O14980) -0.016
TMEM161B (UniProt Q8NDZ6) 0.016
TRIP10 (UniProt Q15642) 0.061
TRMT10C (UniProt Q7L0Y3) -0.043
VWA3B isoform 6 (UniProt Q502W6) -0.237
TRAPPC8 (UniProt Q9Y2L5) 0.004
VARS2, A0A0G2JL52 -0.03
VAMP7 (UniProt P51809) -0.032
TRMT61A (UniProt Q96FX7) 0.123
VTI1B (UniProt Q9UEU0) 0.082
TNFRSF8 (UniProt P28908) 0.002
TXNL1 (UniProt O43396) 0.034
VPS16 (UniProt Q9H269) -0.06
